Laboratory results from ChEMBL document CHEMBL3988442, “University of Dundee, Small-Polar-MMV Screening Library” (2021).
In all, about 48,000 compounds went through this assay and about 13,000 (27%) showed an effect of 50% or more. Some of the results follow.

Each compound was assayed on Wolbachia pipientis (assay: Anti-Wolbachia Cell-Based Screen). Conditions: 5 µM.
Assay type: functional
Set-up: scale not given: in the data most compounds retested in dose-response had high values

Row | SMILES | Percent Effect
1 | Cc1ccc(-c2nn(-c3cccc(F)c3)cc2CN(CCO)CCO)o1 | 2.921%
2 | CCNC(=O)N1CCCCC1CCO (stereo unspecified) | -12.11%
3 | CNC(=O)CN1CC[C@H]2CN(C(=O)c3cccc(C)c3)C[C@H]2C1.O=C(O)C(F)(F)F | 104.9%
4 | COc1cccc(C(O)Cn2ncc3ncccc3c2=O)c1 (stereo unspecified) | -14.22%
5 | Cc1cccnc1C(=O)N1CCC(Cc2cnc3[nH]ccc3c2)CC1 | 75.79%
6 | CCS(=O)(=O)N1CCc2c(COCc3ccncc3)cncc2C1 | 118.3%
7 | Cc1ccc(-c2nn(-c3cccc(F)c3)cc2CN(C)CCO)o1 | -10.45%
8 | CC(C)c1cc(C2CCCN2C(=O)CN2C(=O)OC(C)(C)C2=O)no1 (stereo unspecified) | 116.9%
9 | CC(C)(C)CN1CC[C@H](c2nnc(Cc3c[nH]c4ccccc34)o2)C1 | 1.678%
10 | Cc1ccccc1CNC(=O)N1C[C@H]2C[C@H](C(=O)N3CCCC3)[C@@H](C1)O2 | 2.79%
11 | O=C(NCc1cccnc1-n1cncn1)c1cc(Cl)ccn1 | 106.2%
12 | O=C(O)c1ccccc1-c1c(-c2ccccc2)ncn1CC1CCCO1 (stereo unspecified) | -2.227%
13 | CCCSCC(=O)N1C[C@@H](NC(C)=O)[C@H](c2ccc(OC)cc2)C1 | 13.13%
14 | Cc1nc(C)n(CC2CN(CC(=O)Nc3cccnc3)CCO2)n1 (stereo unspecified) | 9.573%
15 | O=C(NCCC(=O)N1CCCc2ccccc21)c1ccc(F)cc1F | 138.5%
16 | COc1cccc(C(=O)N2CC[C@@H]3[C@H](CC2)N(C)CCS3(=O)=O)c1.O=C(O)C(F)(F)F | -1.721%
17 | O=C(CN(Cc1ccccc1)CC1CCOCC1)NC(=O)NC1CC1 | 17.45%
18 | Cc1csc2c(N3CCC(NCCCC4CCOC4)CC3)ncnc12 (stereo unspecified) | 7.139%

Row | SMILES | Percent Effect
19 | FC(F)(F)c1ccc(-c2noc3c2CN(CC2CCCO2)CC3)cc1 (stereo unspecified) | -4.107%
20 | Cn1nc(C(C)(C)C)cc1NC(=O)CSc1nnc[nH]1 | -11.13%
21 | CC(C)C[C@@H]1N[C@H](C(=O)NC2CCOCC2)Cc2c[nH]c3cccc1c23 | -3.699%
22 | CCc1nc(C2CCCN2CC(=O)Nc2c(C)n[nH]c2C)no1 (stereo unspecified) | 6.679%
23 | CCCC(C#N)NC(=O)Cc1csc(CC)n1 (stereo unspecified) | -2.381%
24 | Cc1cc(C)n(CC2CN(CC(=O)Nc3nncs3)CCO2)n1 (stereo unspecified) | -6.247%
25 | c1ccc(Cc2noc(CN3CCCCC3Cn3cccn3)n2)cc1 (stereo unspecified) | 121.7%
26 | CCSCc1ccc(C(=O)N2CCCN(CC)CC2)cc1 | 93.96%
27 | O=c1cc(-c2ccncc2)nc(-c2ccc(CN3CC[C@H](O)C3)cc2)[nH]1 | 9.166%
28 | CN(C)c1cccc(C(=O)N2CCCSCC2CN2CCCC2)c1 (stereo unspecified) | 112.4%
29 | Cc1nccn1C1(C(=O)O)CCN(Cc2ccc3nsnc3c2)CC1 | 4.136%
30 | COc1ccc(-c2noc(C(N)CCSC)n2)cc1 (stereo unspecified) | 92.78%
31 | CCOCC1CN(S(=O)(=O)N(C)C)Cc2cnn(CC)c21.O=C(O)C(F)(F)F (stereo unspecified) | -6.757%
32 | CC(C)NC(=O)N1C[C@H](OCc2cccnc2)[C@H]2COC[C@H]21.O=C(O)C(F)(F)F | 112.7%
33 | CCCc1n[nH]c(C2CN(C(=O)CCCn3cccn3)CCO2)n1 (stereo unspecified) | -7.162%
34 | Cc1cccc(N2CCc3ncc(CNc4ccccn4)n3CC2)n1.O=C(O)C(F)(F)F.O=C(O)C(F)(F)F | 88.27%
35 | CC(c1cccc(-c2ncccc2F)c1)N(C)C (stereo unspecified) | 118.4%
36 | Cc1ccc(CN(Cc2cccnc2)C2CC(C)(C)NC(C)(C)C2)s1.O=C(O)CC(O)(CC(=O)O)C(=O)O | 9.465%
